RGS8-Gao = regulators of human RGS8-Galphao interaction; P09471; multiplexed bead flow cytometry, RGS8-Galphao binding; actives lie on both sides; response (percent of control binding), % at 10 µM; 0.34% of 220,000 active; AID 1423; in the data active = response below about 60% or above about 140%; inactive = in between;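 also: Galphao activated as the GDP aluminium fluoride complex binding bead-coupled RGS8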
Target sequence (P09471 whole entry, looked up): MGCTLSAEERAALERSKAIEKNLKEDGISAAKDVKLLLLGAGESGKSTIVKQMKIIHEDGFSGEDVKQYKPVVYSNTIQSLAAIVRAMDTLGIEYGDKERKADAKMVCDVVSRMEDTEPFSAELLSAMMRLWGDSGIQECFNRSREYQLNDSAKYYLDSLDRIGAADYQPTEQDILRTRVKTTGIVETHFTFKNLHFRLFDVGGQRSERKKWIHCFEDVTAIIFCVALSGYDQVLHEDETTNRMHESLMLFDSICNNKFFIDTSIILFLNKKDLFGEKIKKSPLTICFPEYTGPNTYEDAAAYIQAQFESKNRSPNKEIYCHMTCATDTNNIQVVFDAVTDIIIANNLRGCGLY
RGS7-Gao reg = human RGS7-Galphao interaction regulation; Multiplexed bead flow cytometry, RGS7-Galphao binding; actives lie on both sides; 0.35% of 220,000 active; binding response (% of control), % at 10 µM; AID 1439; in the data active = binding response below about 49% or above about 150%; inconclusive = no clear call, values can overlap the other calls; inactive = in between;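 also: fluorescent Galphao held in activated GDP-AlF4 state binding bead-coupled RGS7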
GSH bead fluor = compound fluoresces at 488/530 nm on GSH beads. GSH beads flow cytometry, compound fluorescence 488/530 nm; stronger effect = higher value. AID 1776. 0.25% of 190,000 active. fluorescence (KMESF) at 10 µM; in the data active = fluorescence above about 89;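 also: glutathione beads carrying GST-tagged Bcl family fusion proteins plus one bare bead set; values are compound well signal with DMSO vehicle wells as background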
Avidin fluor = compound fluoresces at 488/530 nm on avidin beads; AID 1775; 0.38% of 220,000 active; compound fluorescence 488/530 nm, flow cytometry; stronger effect = higher value; fluorescence (KMESF) at 10 µM; in the data active = fluorescence above about 47
RGS16-Gao HTS = RGS16-Galphao interaction regulator (human); O15492+P09471; bead-based flow cytometry RGS16-Galphao binding, fluorescence; actives lie on both sides; binding response (% of control), % at 10 µM; 0.38% of 220,000 active;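 also: Galphao activated by GDP with aluminum fluoride before binding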
RGS4-Gao reg = human RGS4-Galphao interaction regulation | Multiplexed bead flow cytometry, RGS4-Galphao binding; actives lie on both sides | 0.33% of 220,000 active | AID 1415 | binding response (% of control), % at 10 µM; in the data active = binding response below about 49% or above about 150%; inactive = in between;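 also: fluorescent Galphao activated with aluminum fluoride binding bead-coupled RGS4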
RGS4-Gao HTS = regulators of human RGS4-Galphao interaction | shares compounds with RGS16-Gao HTS | multiplexed bead flow cytometry, RGS–Galpha-o binding | RGS4–Galpha-o binding response, % at 10 µM | 99% of 1,600 active | AID 1504;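 also: fluorescently labeled Galpha-o bound to GDP with aluminium fluoride binding biotinylated RGS beads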
Target sequence (P09471 whole entry, looked up): as above
Target sequence (P49798 whole entry, looked up): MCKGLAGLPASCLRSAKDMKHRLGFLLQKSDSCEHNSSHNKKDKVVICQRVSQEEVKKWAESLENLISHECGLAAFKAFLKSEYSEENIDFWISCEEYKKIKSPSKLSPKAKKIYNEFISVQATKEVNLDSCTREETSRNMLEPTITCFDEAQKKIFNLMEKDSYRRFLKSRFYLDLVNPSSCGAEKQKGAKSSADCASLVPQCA
Biotin-avidin = interferes with biotinylated probe binding to avidin beads | shares compounds with RGS16-Gao HTS | streptavidin beads, fluorescein-biotin binding, flow cytometry | inhibition, % at 10 µM | AID 1783 | 1,700 tested, under 10 active;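 active = inhibition above 50%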;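 also: median green fluorescence of gated singlet beads compared with DMSO control wells; 0% = DMSO wells and 100% = complete loss of bead fluorescence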
RGS8-Gao confirm = RGS8-Galphao interaction regulation, single point confirmation; shares compounds with RGS16-Gao HTS; bead-based flow cytometry RGS8-Galphao binding, fluorescence; actives lie on both sides; AID 1836; binding response (% of control), % at 10 µM; 3% of 1,700 active; in the data active = binding response below about 72% or above about 130%; inactive = in between;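 also: Galphao activated as GDP AlF4 complex before binding bead RGS8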
RGS7-Gao single = RGS7-Galphao interaction regulation, single point confirmation | bead-based flow cytometry RGS7-Galphao binding; actives lie on both sides | shares compounds with RGS16-Gao HTS | 7.8% of 1,700 active | response (percent of control binding), % at 10 µM; in the data active = response below about 75% or above about 130%; inactive = in between;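 also: fluorescent Galphao activated with GDP and aluminum fluoride binding bead-coupled RGS7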
RGS16-Gao single = confirmation of regulators of human RGS16-Galphao interaction; shares compounds with RGS16-Gao HTS; bead-based flow cytometry, RGS16-Galphao binding; actives lie on both sides; response (% of control binding), % at 10 µM; 4% of 1,700 active; in the data active = response below about 74% or above about 130%; inactive = in between;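 also: Galphao activated as the GDP aluminium fluoride complex binding bead-coupled RGS16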
RGS4-Gao confirm = confirmation of regulators of human RGS4-Galphao interaction; 4% of 1,700 active; binding response (% of control), % at 10 µM; AID 1840; RGS4-Galphao binding, multiplexed bead flow cytometry; actives lie on both sides; shares compounds with RGS16-Gao HTS; in the data active = binding response below about 74% or above about 130%; inactive = in between
RGS19-Gao conf = confirmation of regulators of human RGS19-Galphao interaction | shares compounds with RGS16-Gao HTS | bead-based flow cytometry RGS19-Galphao binding; actives lie on both sides | response (percent of control binding), % at 10 µM | 5% of 1,700 active; in the data active = response below about 50% or above about 160%; inactive = in between;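 also: 100% = no compound control and 0% = blank background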
An asterisk follows results filed as active; i = inactive; ? = inconclusive; nt = no result shown; [ ] = another dose, or the depositor's remark. Sampled rows, rich in hits. Any-hit rate of the full collection: about 1.2%. Unless noted, no rule for the calls is given here.

SMILES | RGS8-Gao | RGS7-Gao reg | GSH bead fluor | Avidin fluor | RGS16-Gao HTS | RGS4-Gao reg | Biotin-avidin | RGS8-Gao confirm | RGS7-Gao single | RGS16-Gao single | RGS4-Gao confirm | RGS19-Gao conf | others
O=C1c2ccccc2C(=O)c2cc(NC(=O)C3CC3)ccc21 | 102 | 97 | 15 | 6 | 90 | 101 | nt | nt | nt | nt | nt | nt
O=C(C1CCC(N2C(=O)C3CC=CCC3C2=O)CC1)N1CCCCC1 (stereo unspecified) | 170*[activator] | 118 | 7 | 6 | 397 | 129 | 0 | 110 | 108 | 119 | 110 | 114 | RGS4-Gao HTS=129*
CC1CCC(NC(=O)CCNC(=O)c2ccccc2)CC1 (stereo unspecified) | 100 | ? | 14 | 8 | 101 | 99 | nt | nt | nt | nt | nt | nt
Cc1ccccc1-c1nnc(-c2cccs2)o1 | 102 | 102 | 14 | 10 | 99 | 102 | nt | nt | nt | nt | nt | nt
O=[N+]([O-])c1cccc(N/N=C/c2cccc(O)c2O)c1 | 98 | 98 | 11 | 9 | 95 | 98 | nt | nt | nt | nt | nt | nt
CCN1C(=O)/C(=C/N2CCc3ccccc3C2)SC1=S | nt | nt | nt | nt | nt | nt | 2 | 99 | 99 | 99 | 97 | 102
COc1ccc(N2CCN(C(=O)c3cccc4nc(C)oc34)CC2)cc1 | 15* | 19* | 15 | 1 | 13* | 22* | 0 | 100 | 95 | 98 | 96 | 86
CCN(N=O)[C@@H](Cc1ccccc1)CN(N=O)[C@@H](Cc1ccccc1)CN(C)N=O | 29* | 17* | 21 | 1 | 21* | 30* | 1 | 102 | 101 | 102 | 102 | 101
COc1ccc(NC(=O)c2ccc(COCC(F)(F)C(F)F)cc2)cc1 | 68 | 93 | 13 | 2 | 25* | 78 | 0 | 104 | 103 | 104 | 102 | 118 | RGS4-Gao HTS=78*
O=[N+]([O-])c1ncn(Cc2c(Cl)cccc2Cl)n1 | 96 | 99 | 11 | 25 | 100 | 97 | nt | nt | nt | nt | nt | nt
C[C@H](NC(=O)c1nc[nH]c1C(=O)N[C@H](C)c1ccccc1)C(=O)OC(C)(C)C | 21* | 17* | 18 | 1 | 16* | 25* | 0 | 114 | 119 | 122 | 114 | 106
O=C(CN1CCN(Cc2ccccc2F)C1=O)NCCc1ccc(Cl)cc1 | 100 | 159*[activator] | 27 | 60* | 102 | 107 | -1 | 100 | 103 | 99 | 98 | 99 | RGS4-Gao HTS=107*
OCC(O)C(O)C(O)C(O)c1nc2ccccc2[nH]1 (stereo unspecified) | 96 | ? | 12 | 11 | 95 | 97 | nt | nt | nt | nt | nt | nt
CN(C)C(=O)CSc1nnc(-c2ccc(F)cc2)c2ccccc12 | 51* | ? | nt | 1 | 31 | 28* | -1 | 105 | 111 | 106 | 108 | 97
COc1ccc(NC(=S)Nc2ccc(OCc3ccccc3)cc2)c(OC)c1 | 117 | 165*[activator] | 18 | 11 | 37 | 140 | 1 | 103 | 103 | 102 | 101 | 105 | RGS4-Gao HTS=140*
CCOC(=O)c1cc(OCC(=O)NC(C)C(C)C)cc(C(=O)OCC)c1 (stereo unspecified) | 6.1* | -9.7* | 11 | -3 | -19* | -31* | -2 | 95 | 98 | 95 | 95 | 99
CCOc1ccccc1N1CCN(C(=O)c2ccc3[nH]c4c(c3c2)CCCC4)CC1 | 74 | 81 | 16 | 3 | 24* | 84 | 0 | 100 | 100 | 99 | 100 | 93 | RGS4-Gao HTS=84*
COc1ccc(CCn2c(O)cc3nn(-c4nc5ccccc5s4)c(=O)c-3c2C)cc1 | 98 | ? | nt | 4 | 92 | 91 | nt | nt | nt | nt | nt | nt
CCCn1c(SCC(=O)Nc2cccc(Cl)c2Cl)n[nH]c1=O | 103 | 103 | 15 | 20 | 111 | 106 | nt | nt | nt | nt | nt | nt
CCC(C)(C(=O)NC1CCCCC1)N(C(=O)CC1NC(=O)NC1=O)c1c(C)n(C)n(-c2ccccc2)c1=O (stereo unspecified) | 102 | 101 | 26 | 24 | 104 | 102 | nt | nt | nt | nt | nt | nt
COC(=O)C(F)(F)Sc1c(C)[nH]c2ccccc12 | 111 | 158*[activator] | 26 | 143* | 117 | 119 | 0 | 104 | 100 | 102 | 102 | 102 | RGS4-Gao HTS=119*
Nc1nc2nonc2nc1N | 98 | ? | nt | 4 | 93 | 96 | nt | nt | nt | nt | nt | nt
CC(C)c1nc2oc3c(NCCO)ncnc3c2c2c1COC(C)(C)C2 | 98 | ? | nt | 9 | 96 | 93 | nt | nt | nt | nt | nt | nt
Cc1ccccc1Nc1scc(-c2ccc(Cl)cc2)[n+]1-c1ccccc1C | 103 | 102 | 17 | 12 | 106 | 102 | nt | nt | nt | nt | nt | nt
CCOC(=O)c1c(-c2cccs2)csc1NC(=O)CN(CC)CC | 55* | 42* | 27 | 2 | 38 | 46* | -1 | 99 | 95 | 99 | 95 | 105
SMILES | RGS8-Gao | RGS7-Gao reg | GSH bead fluor | Avidin fluor | RGS16-Gao HTS | RGS4-Gao reg | Biotin-avidin | RGS8-Gao confirm | RGS7-Gao single | RGS16-Gao single | RGS4-Gao confirm | RGS19-Gao conf | others
O=C(NCc1ccccn1)c1nc(-c2ccc(C(F)(F)F)cc2)no1 | 101 | 97 | 21 | 9 | 104 | 99 | nt | nt | nt | nt | nt | nt
O=C(O)Cc1sc(Nc2ccccc2)nc1-c1cccs1 | 102 | ? | nt | 8 | 100 | 101 | nt | nt | nt | nt | nt | nt
O=C(Nc1cccnc1)c1ccc(NS(=O)(=O)c2cccc([N+](=O)[O-])c2)cc1 | 98 | 92 | 67 | 10 | 96 | 96 | nt | nt | nt | nt | nt | nt
CCC(Oc1cc(Cl)ccc1Cl)C(=O)NNC(=O)CCC(=O)O (stereo unspecified) | 60 | 81 | 11 | 1 | 13* | 80 | 0 | 98 | 104 | 100 | 101 | 85 | RGS4-Gao HTS=80*
COCCCNC(=O)c1ccc(N2CCOCC2)c(NS(=O)(=O)c2ccc(OC)cc2)c1 | nt | nt | 27 | nt | nt | nt | 1 | 102 | 103 | 101 | 103 | 97
COc1ccc(CCNC(=O)/C=C/c2ccc(C)cc2)cc1OC | 103 | 101 | 22 | 12 | 103 | 103 | nt | nt | nt | nt | nt | nt

Screens: PubChem, NMMLSC
